Results filed as inconclusive are left out. Activity calls are given as the source filed them. The call rests on the fitted dose curve; in most records, active means well fitted inhibition curve with a large enough effect; inconclusive means small, poorly fitted or top-dose-only effect; inactive means flat fitted curve, though single readings scatter.
Each compound was assayed against Ferritin light chain (Equus caballus) (UniProt P02791) (assay: Confirmation Assay for Identification of Novel General Anesthetics). Details: apoferritin 1-aminoanthracene fluorescence displacement.
Sequence of Ferritin light chain (Equus caballus) (P02791 2-175 limits assumed): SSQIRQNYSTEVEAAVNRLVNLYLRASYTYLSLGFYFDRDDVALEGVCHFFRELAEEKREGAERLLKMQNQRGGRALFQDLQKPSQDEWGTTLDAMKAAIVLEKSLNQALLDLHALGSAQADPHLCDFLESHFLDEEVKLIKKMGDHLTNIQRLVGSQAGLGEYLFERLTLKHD
Source text: Anesthetic development has remained a largely empirical process. There are growing concerns about the cognitive effects of known general anesthetics and acceleration of the onset of neurodegenerative disease. The compounds' toxicity and multiple specific binding targets in the mammalian brain [4] has made them less attractive as drug leads. In this assay, a GABAergic mimetic model system, apoferritin and a profluorescent 1-aminoanthracene ligand (1-AMA), was used to construct a competitive binding assay for identification of novel general anesthetics. The assay was validated for 1-AMA using other known anesthetics, such as isoflurane (CID:3763) and propofol (CID: 4943), [6]. This particular BioAssay is a confirmation of followup compounds from primary screen AID:485281.
[1] S.L. Bianchi, T. Tran, C. Liu, S. Lin, Y. Li, J.M. Keller, R.G. Eckenhoff, and M.F. Eckenhoff, Brain and behavior changes in 12-month-old Tg2576 and nontransgenic mice exposed to anesthetics. Neurobiol Aging 29 (2008) 1002-10.
[2] Z. Xie, Y. Dong, U. Maeda, R.D. Moir, W. Xia, D.J. Culley, G. Crosby, and R.E. Tanzi, The inhalation anesthetic isoflurane induces a vicious cycle of apoptosis and amyloid beta-protein accumulation. J Neurosci 27 (2007) 1247-54.
[3] P. Honegger, and J.M. Matthieu, Selective toxicity of the general anesthetic propofol for GABAergic neurons in rat brain cell cultures. J Neurosci Res 45 (1996) 631-6.
[4] M.F. Eckenhoff, K. Chan, and R.G. Eckenhoff, Multiple specific binding targets for inhaled anesthetics in the mammalian brain. J Pharmacol Exp Ther 300 (2002) 172-9.
[5] C.A. Butts, J. Xi, G. Brannigan, A.A. Saad, S.P. Venkatachalan, R.A. Pearce, M.L. Klein, R.G. Eckenhoff, and I.J. Dmochowski, Identification of a fluorescent general anesthetic, 1-aminoanthracene. Proc Natl Acad Sci U S A 106 (2009) 6501-6.
[6] W.A. Lea, J. Xi, A. Jadhav, L. Lu, C.P. Austin, A. Simeonov, and R.G. Eckenhoff, A high-throughput approach for identification of novel general anesthetics. PLoS One 4 (2009) e7150.
Source: NIH Chemical Genomics Center [NCGC]
Assay Submitter: Roderic Eckenhoff, University of Pennsylvania
Screening Center PI: Christopher P. Austin, NIH
Probe Development: NIH Chemical Genomics Center [NCGC]
Three uL of reagents (free 1-AMA (50% saturated solution of 1-aminoanthracene
in PBS) in columns 3, 4 as negative control and 1-AMA/apoferritin mixture (10 uM horse-spleen apoferritin in 50% saturated 1-aminoanthracene in PBS) in columns 1, 2, 5-48) was dispensed into 1536-well Greiner black assay plates. Compounds (23 nL) were transferred via Kalypsys pintool equipped with 1,536-pin array (10 nL slotted pins, V&P Scientific, San Diego, CA). Titration of the positive control, propofol, were delivered via pin transfer from separate control plates to the 2nd column of each assay plate. The starting concentration of the control, dissolved in DMSO, was at 160 mM, followed by two-fold dilution points in duplicate, for a total of 16 concentrations. The plates were incubated for 10 min at room temperature, and then read on an EnVision HTS multilabel reader (Perkin-Elmer, Waltham, MA) (end point read, 3 min/plate) using Fura2 BFP excitation filter (380 nm, bandwidth 10 nm) and fluorescein emission filter (535 nm, bandwidth 25 nm) set. A LANCE/DELFIA dichroic mirror with a cutoff wavelength at 400 nm was used to maximize signal accuracy and strength. Vehicle-only plates, with DMSO being pin-transferred to the entire column 5-48 compound area, were inserted uniformly at the beginning and the end of each library in order to monitor for and record any shifts in the background. Activity was computed as the normalized fluorescence response relative to free 1-AMA and 1-AMA/apoferritin complex values. Concentration-effect relationships were derived by using curve fitting algorithms developed in-house (http://ncgc.nih.gov/pub/openhts/). […]
Further: nearly all actives have a fitted effect of over 40% in size.
Potency means the concentration at half of the fitted maximal effect.

Row | Structure (SMILES) | Potency
1 | O=C(Cn1nc(-c2ccccc2)ccc1=O)N1CCC2(CC1)OCCO2 | 15.8 µM (active)
2 | O=C(COC(=O)Cc1ccccc1)NC12CC3CC(CC(C3)C1)C2 | 14.1 µM (active)
3 | O=C1C(c2ccccc2)=C(N2CC2)c2ccccc21 | 35.5 µM (active)
4 | c1ccc(C2CC3CC4(CCCC4)N2O3)cc1 (configuration not stated) | 7.94 µM (active)
5 | CCN(CC)C(=O)Oc1ccc(Cl)c2ccccc12 | 31.6 µM (active)
6 | CC(C(=O)c1cn(C)c2ccccc12)c1ccccc1 (configuration not stated) | 35.5 µM (active)
7 | Nc1ccc(Oc2cccc(Oc3ccc(N)cc3)c2)cc1 | 31.6 µM (active)
